Laboratory results as given in PubChem BioAssay.
Activity calls are given as the source filed them.

Tests used:
[1] = binders of probe aFSTL3 on microarray, primary screen, stem cell growth factor project, biochemical, small-molecule microarray, fluorescence 635/667 (AID 1064); conditions: higher = more signal;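 note: measures binding of the biotinylated anti-FSTL3 antibody to printed compounds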
[2] = binders from COS7 lysate, DM2A8 probe, primary screen, torsin A project, cell lysate, small-molecule microarray, fluorescence 635/667 (AID 1065); conditions: higher = more signal, COS7 lysate expressing mutant human TOR1A
[3] = binders of probe aFGF2 on microarray, primary screen, stem cell growth factor project, biochemical, small-molecule microarray, fluorescence 635/667 (AID 1067); conditions: higher = more signal;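 note: measures binding of biotinylated aFGF2 protein to printed compounds on slides; z-score merges feature fluorescence and signal-to-noise across triplicate slides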
[4] = binders of probe aFGF10 on microarray, primary screen, stem cell growth factor project, biochemical, small-molecule microarray, fluorescence 635/667 (AID 1071); conditions: higher = more signal;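 note: score merges 667 nm spot intensity and signal to noise from triplicate slides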
[5] = target: Neurogenic locus notch homolog protein 2 (Homo sapiens) (UniProt Q04721); assay: Notch2 binders on small-molecule microarrays, primary screen, biochemical, small-molecule microarray, 635 nm fluorescence, stem cell growth factors (AID 1073); conditions: Notch2 binding, higher = more signal
[6] = target: Pro-neuregulin-1, membrane-bound isoform (Homo sapiens) (UniProt Q02297); assay: NRG1 binders on small-molecule microarrays, primary screen, psychiatric disease protein project, biochemical, small-molecule microarray, fluorescence 635/667 (AID 1075); conditions: NRG1 binding, 635 nm fluorescence, higher = more signal;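 note: score combines 667 nm spot fluorescence with signal to noise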
[7] = system: Neuregulin-1 EGF-like domain; assay: binders of neuregulin-1 EGF-like domain, primary screen, biochemical, small-molecule microarray, 635 nm fluorescence (AID 1081); conditions: small-molecule microarray binding, higher = more signal;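 note: binding of the protein to compounds printed on small-molecule microarray slides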
[8] = FRG1 promoter luciferase signal modulators, primary screen, FRG1 inhibition for FSHD, cell-based, C2C12 myotubes, firefly/Renilla luciferase, luminescence (AID 1084); conditions: higher = more signal, called active from +8 up or from −8 down
[9] = binders of probe aFST on microarray, primary screen, stem cell growth factor project, biochemical, small-molecule microarray, fluorescence 635/667 (AID 1086); conditions: higher = more signal;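 note: score merges 667 nm fluorescence with signal-to-noise of each printed compound spot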
[10] = binders of probe aHhip on microarray, primary screen, stem cell growth factor project, biochemical, small-molecule microarray, fluorescence 635/667 (AID 1087); conditions: higher = more signal;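 note: score merges spot fluorescence at 667nm with spot signal to noise ratio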
[11] = system: PRMT1 (protein arginine N-methyltransferase 1); assay: PRMT1 binders on small-molecule microarrays, primary screen, biochemical, small-molecule microarray, 635 nm fluorescence (AID 1088); conditions: small-molecule microarray binding, higher = more signal;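 note: binding of Prmt1 protein to compounds spotted on small-molecule microarray slides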
[12] = yeast growth modulation, basal conditions, primary screen, YJM789 clinical isolate, OD600, 24 h (AID 1089);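 note: growth of clinical yeast isolate S. cerevisiae YJM 789 seeded 1000 cells per well; test concentration not given here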; conditions: S. cerevisiae YJM789 growth, higher = more signal, called active from +8 up or from −8 down
[13] = fission yeast growth modulation, primary screen, strain 972, OD600, 24 h, no modulator (AID 1090);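 note: basal condition with compound alone and no growth modifier present; test concentration not given here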; conditions: S. pombe 972 growth, higher = more signal, called active from +8 up or from −8 down
[14] = S. cerevisiae growth modulation with rapamycin, primary screen, strain BY4716, OD600, 96 h (AID 1091); conditions: higher = more signal, called active from +8 up or from −8 down; note: test concentration not given here
[15] = target: Torsin-1A-interacting protein 2 (Homo sapiens) (UniProt Q8NFQ8); assay: LULL1 binders on small-molecule microarray, primary screen, cell lysate, human LULL1 lysate, 635/667 nm fluorescence (AID 1092); conditions: hLULL1 lysate binding, 635 nm fluorescence, higher = more signal;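 note: probe is lysate of COS7 cells overexpressing human LULL1; score merges per-feature 667 nm fluorescence with signal-to-noise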
[16] = E. coli growth modulation, two-sided OD650, primary screen, E. coli filamentation project, strain DRC41, 24 h (AID 1093); conditions: OD650, 24 h, higher = more signal, called active from +8 up or from −8 down;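 note: MC1000 strain lacking acrAB efflux and sulA so SOS filamentation is blocked; test concentration not given here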
[17] = small-molecule microarray binders of probe aLefty2, primary screen, biochemical, biotinylated probe, 635/667 nm fluorescence (AID 1094); conditions: higher = more signal;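 note: score merges spot fluorescence near 667 nm with spot signal-to-noise ratio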
[18] = system: Noggin (protein binding on small-molecule microarray); assay: Noggin binders on small-molecule microarray, primary screen, biochemical, 635/667 nm fluorescence (AID 1095); conditions: 635 nm fluorescence, higher = more signal;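 note: score merges 667 nm feature fluorescence with signal to noise over triplicate slides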
[19] = target: Neurogenic locus notch homolog protein 3 (Homo sapiens) (UniProt Q9UM47); assay: NOTCH3 binders on small-molecule microarray, primary screen, biochemical, 635/667 nm fluorescence (AID 1096); conditions: NOTCH3 binding, 635 nm fluorescence, higher = more signal
[20] = small-molecule microarray binders of probe aEGFR, primary screen, biochemical, biotinylated probe, 635/667 nm fluorescence (AID 1097); conditions: higher = more signal;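 note: probe is a biotinylated anti-EGFR antibody binding compounds printed on slides; score combines fluorescence near 667 nm and signal to noise of each spot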

Sequence of Neurogenic locus notch homolog protein 3 (Homo sapiens) (Q9UM47 whole entry, looked up): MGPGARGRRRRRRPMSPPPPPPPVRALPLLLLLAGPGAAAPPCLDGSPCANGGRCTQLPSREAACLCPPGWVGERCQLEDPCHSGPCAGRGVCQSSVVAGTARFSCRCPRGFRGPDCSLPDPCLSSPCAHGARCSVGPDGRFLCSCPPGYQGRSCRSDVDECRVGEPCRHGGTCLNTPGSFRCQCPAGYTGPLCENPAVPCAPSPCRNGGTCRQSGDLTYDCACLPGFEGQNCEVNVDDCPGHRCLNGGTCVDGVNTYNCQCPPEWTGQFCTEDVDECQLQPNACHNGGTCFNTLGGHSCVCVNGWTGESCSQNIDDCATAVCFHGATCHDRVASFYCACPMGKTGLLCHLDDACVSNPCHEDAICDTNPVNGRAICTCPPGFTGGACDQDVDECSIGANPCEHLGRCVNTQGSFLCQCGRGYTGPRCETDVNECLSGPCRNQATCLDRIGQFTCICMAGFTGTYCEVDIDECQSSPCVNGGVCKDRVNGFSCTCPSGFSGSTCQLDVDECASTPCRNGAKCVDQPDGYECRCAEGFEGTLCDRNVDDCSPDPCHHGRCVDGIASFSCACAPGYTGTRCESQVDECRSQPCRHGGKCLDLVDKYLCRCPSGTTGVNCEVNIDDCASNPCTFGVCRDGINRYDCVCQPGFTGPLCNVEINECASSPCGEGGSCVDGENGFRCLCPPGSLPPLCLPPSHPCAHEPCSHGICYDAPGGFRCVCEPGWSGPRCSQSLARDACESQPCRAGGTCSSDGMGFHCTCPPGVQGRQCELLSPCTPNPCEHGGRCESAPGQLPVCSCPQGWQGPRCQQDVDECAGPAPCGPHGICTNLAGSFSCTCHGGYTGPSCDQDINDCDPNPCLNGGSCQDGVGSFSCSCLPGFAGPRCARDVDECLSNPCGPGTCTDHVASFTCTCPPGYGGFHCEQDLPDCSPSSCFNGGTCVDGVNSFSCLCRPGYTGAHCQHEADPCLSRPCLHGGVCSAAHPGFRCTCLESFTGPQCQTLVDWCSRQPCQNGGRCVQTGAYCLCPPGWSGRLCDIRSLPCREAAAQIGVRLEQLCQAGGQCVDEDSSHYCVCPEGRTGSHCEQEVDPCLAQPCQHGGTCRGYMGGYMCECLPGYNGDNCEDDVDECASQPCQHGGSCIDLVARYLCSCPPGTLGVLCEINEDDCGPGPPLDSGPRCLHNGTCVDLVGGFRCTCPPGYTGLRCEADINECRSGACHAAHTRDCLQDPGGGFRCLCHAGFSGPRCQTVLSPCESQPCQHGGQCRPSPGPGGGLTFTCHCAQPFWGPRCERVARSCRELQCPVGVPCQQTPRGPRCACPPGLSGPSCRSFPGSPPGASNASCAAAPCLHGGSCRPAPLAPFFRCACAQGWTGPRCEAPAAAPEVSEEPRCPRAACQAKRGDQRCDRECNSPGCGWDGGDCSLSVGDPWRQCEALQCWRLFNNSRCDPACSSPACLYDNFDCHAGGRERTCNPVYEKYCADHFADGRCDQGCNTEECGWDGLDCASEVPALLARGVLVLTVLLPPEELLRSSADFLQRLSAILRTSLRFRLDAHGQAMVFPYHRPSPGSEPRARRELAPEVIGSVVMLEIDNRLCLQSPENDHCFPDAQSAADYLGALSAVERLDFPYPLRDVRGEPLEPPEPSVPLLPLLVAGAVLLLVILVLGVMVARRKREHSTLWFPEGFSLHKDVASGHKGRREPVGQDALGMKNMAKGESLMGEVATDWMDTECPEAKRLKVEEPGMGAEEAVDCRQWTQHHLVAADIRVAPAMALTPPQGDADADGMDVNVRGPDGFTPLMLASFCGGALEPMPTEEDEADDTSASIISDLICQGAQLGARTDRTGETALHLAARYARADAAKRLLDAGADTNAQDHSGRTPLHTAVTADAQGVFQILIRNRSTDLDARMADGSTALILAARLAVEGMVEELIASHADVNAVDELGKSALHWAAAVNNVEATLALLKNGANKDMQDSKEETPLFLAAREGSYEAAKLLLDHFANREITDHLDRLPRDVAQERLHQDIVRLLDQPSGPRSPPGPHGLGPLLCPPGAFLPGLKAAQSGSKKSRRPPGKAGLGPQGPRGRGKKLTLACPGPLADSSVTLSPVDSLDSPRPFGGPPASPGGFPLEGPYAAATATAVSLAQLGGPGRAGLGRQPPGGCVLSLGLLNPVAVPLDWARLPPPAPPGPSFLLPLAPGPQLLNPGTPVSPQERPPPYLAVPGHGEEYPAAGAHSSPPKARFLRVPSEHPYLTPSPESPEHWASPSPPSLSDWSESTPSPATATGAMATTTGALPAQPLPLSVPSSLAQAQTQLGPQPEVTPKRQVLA
Sequence of Pro-neuregulin-1, membrane-bound isoform (Homo sapiens) (Q02297 whole entry, looked up, the tested form may be a part, canonical isoform): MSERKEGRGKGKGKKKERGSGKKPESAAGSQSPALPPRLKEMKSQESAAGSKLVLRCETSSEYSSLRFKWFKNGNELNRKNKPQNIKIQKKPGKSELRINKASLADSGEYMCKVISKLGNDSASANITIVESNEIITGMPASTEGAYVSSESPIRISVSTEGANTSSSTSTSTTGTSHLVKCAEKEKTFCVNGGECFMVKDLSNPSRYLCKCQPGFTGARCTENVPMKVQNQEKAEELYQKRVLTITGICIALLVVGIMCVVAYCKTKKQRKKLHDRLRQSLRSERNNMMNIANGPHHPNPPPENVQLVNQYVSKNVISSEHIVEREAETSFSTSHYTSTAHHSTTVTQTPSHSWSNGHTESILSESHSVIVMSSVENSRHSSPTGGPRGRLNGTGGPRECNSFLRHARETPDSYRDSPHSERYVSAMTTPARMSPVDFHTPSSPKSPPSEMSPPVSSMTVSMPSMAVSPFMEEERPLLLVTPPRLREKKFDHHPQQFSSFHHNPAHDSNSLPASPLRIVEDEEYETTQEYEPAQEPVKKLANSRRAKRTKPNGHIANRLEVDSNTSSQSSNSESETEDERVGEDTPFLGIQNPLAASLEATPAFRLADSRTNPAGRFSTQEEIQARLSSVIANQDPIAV
Sequence of Torsin-1A-interacting protein 2 (Homo sapiens) (Q8NFQ8 whole entry, looked up): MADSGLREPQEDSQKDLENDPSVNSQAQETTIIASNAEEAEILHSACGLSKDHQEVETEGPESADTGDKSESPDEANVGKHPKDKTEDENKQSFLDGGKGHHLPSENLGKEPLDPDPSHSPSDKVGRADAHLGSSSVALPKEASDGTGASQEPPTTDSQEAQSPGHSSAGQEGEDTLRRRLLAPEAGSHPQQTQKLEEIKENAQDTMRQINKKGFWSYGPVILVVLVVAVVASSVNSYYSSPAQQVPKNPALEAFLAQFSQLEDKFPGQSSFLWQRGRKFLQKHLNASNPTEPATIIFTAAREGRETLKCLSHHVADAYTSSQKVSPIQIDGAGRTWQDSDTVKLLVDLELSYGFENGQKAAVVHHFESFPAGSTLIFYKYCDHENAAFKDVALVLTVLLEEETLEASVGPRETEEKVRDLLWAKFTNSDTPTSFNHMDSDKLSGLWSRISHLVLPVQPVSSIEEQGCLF

SMILES	composite z-score [1]	composite z-score [2]	composite z-score [3]	composite z-score [4]	composite z-score [5]	composite z-score [6]	composite z-score [7]	z-score [8]	composite z-score [9]	composite z-score [10]	composite z-score [11]	z-score [12]	z-score [13]	z-score [14]	composite z-score [15]	z-score [16]	composite z-score [17]	composite z-score [18]	composite z-score [19]	composite z-score [20]
COCCOC(=O)N1C(=O)[C@@]2(c3ccccc31)[C@H](C(=O)N1CCCCCCC1)[C@H]1C(=O)O[C@H](c3ccccc3)[C@H](c3ccccc3)N1[C@@H]2c1ccc(OCCO)cc1	4.16	2.62	1.09	1.49	1.75	2.93	1.5	-1.64 (inactive)	3.82	3.98	1.54	1.9 (inactive)	1.62 (inactive)	4.28 (inactive)	4.99	-0.348 (inactive)	1.98	2.22	1	1.38
CC(=O)n1cc(C(O)C2C=CC3C(=O)NC(=O)C3N2Nc2ccccn2)c2ccccc21 (stereo not given)	0.125	0.0908	-0.0583	0.122	0.887	0.298	1.27	1.15 (inactive)	0.221	-0.179	0.553	0.505 (inactive)	0.777 (inactive)	0.171 (inactive)	0.134	-0.965 (inactive)	-0.0594	0.187	0.375	-0.0084
CCCC[C@H]1C[C@@H]1[C@@H]1N(P(=O)(c2ccccc2)c2ccccc2)C[C@@](O)(c2ccccc2)CC12CC2	0.666	-0.152	0.183	-0.102	1.45	0.862	0.541	1.11 (inactive)	1.39	0.893	0.761	-0.841 (inactive)	-7.02 (inactive)	32.9 (active)	3.06	-0.931 (inactive)	0.356	-0.695	-0.317	0.0144
CC(C)NC(=O)[C@@]1(Cc2ccccc2I)c2ccccc2C(=O)N(Cc2ccccc2Cl)[C@H]1c1ccc(CO)cc1	0.232	0.152	0.028	0.504	0.917	1.19	1.22	-2.18 (inactive)	0.237	-0.0994	1.51	1.14 (inactive)	-0.199 (inactive)	1.39 (inactive)	2.59	-0.406 (inactive)	-0.0441	0.607	1.08	-0.0181
C[N+](C)(C)CCCC[C@@H]1NC(=O)[C@@H]2C[C@H](C(=O)NCCCCCN)[C@H](c3ccc(O)cc3)N2C1=O	0.419	0.896	0.0522	0.628	1	1.54	0.636	-1.76 (inactive)	1.19	0.266	1.53	-4.09 (inactive)	-1.1 (inactive)	-0.978 (inactive)	2.46	1.12 (inactive)	0.79	1.01	1.09	0.239
COCCCNC(=O)[C@@]1(Cc2ccccc2CN=[N+]=[N-])N=C(c2ccc(OCCCO)cc2)O[C@H]1c1ccccc1CN=[N+]=[N-]	-0.152	0.321	0.154	0.916	1.27	1.96	1.11	0.399 (inactive)	1.43	-0.286	1.24	-2.06 (inactive)	-1.07 (inactive)	26.7 (active)	3.34	1.71 (inactive)	0.239	0.406	0.885	-0.067
CN(C)CCCCNC(=O)[C@@H]1C[C@@H]2C(=O)N[C@@H](CCCCN)C(=O)N2[C@@H]1c1ccc(O)cc1	0.597	0.034	-0.145	-0.146	0.471	0.707	1.13	-0.778 (inactive)	0.214	0.151	1.3	0.184 (inactive)	1.17 (inactive)	3.58 (inactive)	1.12	0.813 (inactive)	0.0864	0.855	0.159	0.0552
OCC1C=C(/C=C/c2ccccc2)CN1Cc1ccccc1Br (stereo not given)	-0.337	0.422	0.0619	0.979	1.42	0.808	0.331	-1.8 (inactive)	0.379	-0.136	0.94	-0.486 (inactive)	-11.3 (active)	-1.4 (inactive)	1.44	1.58 (inactive)	0.0265	0.876	0.854	0.0339
CC(C)[Si](C#C[Si](C(C)C)(C(C)C)C(C)C)(O[C@H](C)c1cn(Cc2ccccc2)nn1)C(C)C	-0.169	0.209	-0.106	0.422	0.795	0.566	0.938	-1.66 (inactive)	0.372	-0.337	1.04	0.319 (inactive)	0.497 (inactive)	-0.109 (inactive)	1.92	1.32 (inactive)	-0.0936	0.369	0.928	0.0026
O=C(CS)NCCCCCNC(=O)[C@@H]1C[C@@H]2C(=O)NCC(=O)N2[C@@H]1c1ccc(O)cc1	-0.0188	0.654	-0.11	0.0152	-0.966	0.317	1.39	0.111 (inactive)	-0.155	-0.0003	1.08	0.118 (inactive)	-0.771 (inactive)	0.494 (inactive)	1.47	2.13 (inactive)	-0.124	0.362	0.179	-0.15
C=CC[C@]1(C(N)=O)COC(c2ccc(OCCCO)cc2)=N1	-0.123	0.38	-0.0407	0.282	0.85	0.0632	1.09	-0.25 (inactive)	0.418	-0.0645	0.322	0.924 (inactive)	-1.09 (inactive)	-1.09 (inactive)	1.38	1.27 (inactive)	0.301	0.27	-0.769	-0.139
